Measured values published in PubChem BioAssay AID493076 (National Center for Advancing Translational Sciences (NCATS), 2011).
Some of the results follow. Results filed as inconclusive are left out. Calls of active or inactive are those of the source. Calls come from the whole dose curve; as a rule, active = well fitted curve in the direction sought with a large enough effect; inconclusive = small, poorly fitted or top-dose-only effect, or effect the other way, or another doubt; inactive = no such curve, though single readings can be large or run the other way.

Target: Thyrotropin-releasing hormone receptor (Homo sapiens) (UniProt P34981)
Sequence (P34981 whole entry, looked up): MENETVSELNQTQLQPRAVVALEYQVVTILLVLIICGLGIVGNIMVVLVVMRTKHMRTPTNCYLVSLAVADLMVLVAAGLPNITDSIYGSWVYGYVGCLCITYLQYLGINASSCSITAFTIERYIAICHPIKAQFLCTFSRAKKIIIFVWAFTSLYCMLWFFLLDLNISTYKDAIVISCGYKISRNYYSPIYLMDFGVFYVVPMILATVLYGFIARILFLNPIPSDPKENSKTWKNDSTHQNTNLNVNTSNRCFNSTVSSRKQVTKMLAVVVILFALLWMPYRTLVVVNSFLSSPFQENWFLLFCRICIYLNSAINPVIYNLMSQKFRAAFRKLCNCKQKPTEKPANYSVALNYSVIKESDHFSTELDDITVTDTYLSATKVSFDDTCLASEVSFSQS
Experiment: qHTS for Small Molecule Agonists and Allosteric Enhancers of Human TRH Receptor: Confirmation Screen for Enhancers
Conditions: TRH receptor cell assay, enhancer confirmation qHTS; series mostly up to 46.1 µM
Source text: NIH Chemical Genomics Center [NCGC]
NIH Molecular Libraries Probe Centers Network [MLPCN]
Assay Submitter (PI): Marvin Gershengorn
This project aims to identify small drug-like molecules that activate (agonists) the thyrotropin releasing hormone (TRH) receptor (TRHR) or enhance its TRH-stimulated activity (allosteric enhancers). TRHR, a drug-accessible cell surface receptor expressed in specific brain regions, and its ligand TRH have been implicated in several central nervous system disorders, including depression and anxiety. Small molecule TRHR agonists or allosteric enhancers that are metabolically stable and able to cross the blood-brain barrier might serve as probes to elucidate the roles of brain TRH receptors in animal models, and might be valuable as lead compounds for the development of drugs to treat patients with central nervous system disorders.
Upon TRHR-Gq activation in TRHR cells, intracellular calcium is released from stores in the endoplasmic reticulum. […] This primary screen measures compound-induced enhancement of an EC20 stimulation of the receptor by its native ligand.
For the HTS assay freshly prepared cells are plated at a density of 2000/well in 3 ul of complete DMEM medium containing 10% serum in 1536-well plates and cultured over night at 37 C in a humidified incubator with 5% CO2. The next day, 2 ul of a no wash calcium dye (ABD Bioquest) was added to the cells and plates were incubated at room temperature for 1 hour. For the assay, assay plates were loaded into the FDSS kinetic plate reader. A 10 cycle (1 second/cycle) baseline measurement is taken and then the FDSS online 1536 pintool delivers 23 nl of compound library (as well as TRH controls) to the plate. The plate is measured for kinetically at 1 cycle/sec for 180 seconds and is considered to be the agonist portion of the assay (eg, compounds which activate a positive calcium response during this portion are flagged as potential agonists). Following the 180 second read, 1 ul of either an EC20 (positive modulation assay) is delivered by an onboard pipette head. Measurements are taken kinetically for an additional 180 seconds.
TRHR FDSS Screening Protocol
1. Reagent, 3 uL 2000 cells/well 1536 TC treated Black plate in media containing 10% FCS
2. Time, 18 hours, 33.5C 5% CO2 (cells grown at 37C)
3. Reagent, 2 uL ABD fluo-8 Ca dye
4. Time, 30 min-1.5hrs hours, Room temp (6 plates/batch)
5. Detector, EX 480/EM 530C, FDSS 10 cycles baseline (1sec/cycle)
6. Compound, 23 nL of stock solution from library
7. Detector, EX 480/EM 530C, FDSS 230 cycles (1sec/cycle) Agonist mode
8. Compound, 1 ul EC20 of TRH made up in HEPES HBSS, 10 nM final
9. Detector, EX 480/EM 530C, FDSS 100 cycles (1sec/cycle) Potentiator mode

outcome, inactive:
COc1ccc(CCn2ccc(O)c(Cc3ccc(Cl)cc3Cl)c2=O)cc1OC
CC1=C(C)CC(C(=O)NC(C)CCc2ccccc2)C(C(=O)O)C1 (stereo not drawn)
CC(C)c1nnc(NC(=O)CCC(=O)N2CCN(c3cccc(Cl)c3)CC2)s1
